Screens as filed in PubChem.
In the library only some 6.9% were active in any assay of this set; here they are far more common.
M1 ag = M1 muscarinic receptor agonists, primary screen, CHO-M1 cells, Fluo-4 calcium, agonist mode | Muscarinic acetylcholine receptor M1 | Fluo-4 calcium fluorescence; hits give high values | B-score at 10 µM | 64,000 tested, 3% active | AID 626, 2007;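 active = fluorescence rise, raw or as B-score row- and column-corrected plate score, outside the 99.7% band of its plate's samples, either direction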
M1 antag = antagonists of rat M1 muscarinic receptor | CHO-M1 cells, Fluo-4 calcium, ACh EC80 antagonist mode; hits give low values | AID 628, 2007 | 64,000 tested, 3.4% active | B-score at 10 µM;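 active = calcium fluorescence response, raw or row-and-column corrected B-score, differing from the plate sample mean either way at a set confidence level, mostly lower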
Her2 expr inh = inhibitors of Her2 protein expression, primary screen, SKBR-3 cells, AlphaScreen, 66K library. Receptor tyrosine-protein kinase erbB-2 (Homo sapiens), P04626. SKBR-3 HER2 protein level, 18-24 h; hits give low values. HER2 level % of control, % at 10 µM. 65,000 tested, 0.69% active. AID 645, 2007;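 active = HER2 level under 5% of the carrier-only control; inconclusive = no clear call, values can overlap the other calls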;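 also: lower value means stronger loss of Her2 protein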
FXIa mix inh = FXIa protease inhibitors in compound pools, primary screen, biochemical, 10-compound mixtures | inhibition, % at 5 µM | purified FXIa, fluorogenic substrate, pooled mixtures | 62,000 tested, 0.19% active | Coagulation factor XI (Homo sapiens), P03951;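 also: each value is inhibition by a whole ten-compound pool holding the compound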
FXIIa inh mix = human factor XIIa inhibitors, primary screen, biochemical, pooled compound mixtures, fluorogenic substrate. Coagulation factor XII (Homo sapiens), P00748. purified FXIIa. inhibition, % at 5 µM. 62,000 tested, 0.2% active
JNK3 inh = JNK3 kinase activity inhibitors, primary screen, biochemical, human, purified enzyme | HTS | inhibition, % at 8 µM | 60,000 tested, 0.61% active | AID 746, 2007; in the data active = inhibition above about 17%
M1 ag confirm = rat M1 muscarinic receptor agonists, confirmation, CHO-M1 cells, Fluo-4 calcium, duplicate retest; shares compounds with M1 ag; Fluo-4 calcium fluorescence, agonist mode; actives lie on both sides; fluorescence change (max-min) at 10 µM; 1,700 tested, 19% active;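 active = fluorescence change differs from the solvent-only DMSO control mean at a set confidence level in both duplicate runs; inconclusive = differs from solvent-only control mean in just one of two runs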;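 also: an EC20 dose of acetylcholine follows compound addition during the same imaging run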
M4 agonist ctr = agonist activity at rat M4 receptor, confirmation, counter-screen for M1 allosteric modulator project, cell-based, agonist mode; shares compounds with M1 ag; CHO M4/Gqi5 cells, Fluo-4 calcium fluorescence; actives lie on both sides; fluorescence change (max-min) at 10 µM; 1,700 tested, 9% active;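 active = fluorescence change differing from the plate's solvent-only control wells at 99.7% confidence in both duplicates, whether higher or lower; inconclusive = differs from solvent controls in only one of two duplicates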
Target sequence (P08485 whole entry, looked up): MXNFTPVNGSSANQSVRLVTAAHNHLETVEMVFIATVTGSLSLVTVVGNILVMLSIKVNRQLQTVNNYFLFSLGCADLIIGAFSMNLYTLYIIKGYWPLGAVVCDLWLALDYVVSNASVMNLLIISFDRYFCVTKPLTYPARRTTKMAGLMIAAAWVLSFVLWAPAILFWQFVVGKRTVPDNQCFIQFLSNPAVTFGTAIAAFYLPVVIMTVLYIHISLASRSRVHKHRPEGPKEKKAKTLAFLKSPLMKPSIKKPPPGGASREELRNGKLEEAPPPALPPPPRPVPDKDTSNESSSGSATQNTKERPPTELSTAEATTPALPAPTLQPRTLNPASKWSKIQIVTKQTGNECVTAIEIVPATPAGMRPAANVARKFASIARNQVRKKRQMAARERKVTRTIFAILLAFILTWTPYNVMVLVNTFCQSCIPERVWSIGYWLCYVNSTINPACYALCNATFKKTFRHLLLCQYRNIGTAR
Of the large screens only hits and unclear results are named; the others gave an inactive call (follow-up assays come after a bar, where shown). Rule as the data show it, unless noted: active = inhibition above about 20% (passing the limit was not always enough); inactive = the rest.

CCN(CC)c1ccc(-c2nn3c(-c4cccnc4)nnc3s2)cc1	M1 ag 8.57, M1 antag -6.21 | M1 ag confirm inactive | M4 agonist ctr inactive
CCOC(=O)N1CCN(CC(=O)N2c3ccccc3CC2C)CC1 (stereo not given)	M1 ag 3.3 | M1 ag confirm inactive | M4 agonist ctr inactive
CCOC(=O)CC(=O)CSc1nc2c(c(C)c1C#N)CCC2	M1 ag -2.91 | M1 ag confirm inactive | M4 agonist ctr inactive
COCC(=O)NC(c1ccccc1)c1ccccc1	M1 ag 13 | M1 ag confirm inactive | M4 agonist ctr inactive
CCN1CCN(c2ncc(C(=O)Nc3cc(Cl)c(OC)cc3OC)c3ccccc23)CC1	none (no result: M1 ag, M1 antag)
CC(=O)N1CC=C2C(C#N)=C(N)C(C#N)(C#N)[C@H](c3ccoc3)[C@H]2C1	none
O=c1c(-c2nc3ccccc3o2)c2oc3ccccc3n2c2ccccc12	M1 ag 11.7, M1 antag -4.66 | M1 ag confirm inconclusive | M4 agonist ctr inactive
N=c1c(C(=O)NCc2ccccc2)cc2c(=O)n3ccccc3nc2n1Cc1ccco1	none
Cc1ccc(S(=O)(=O)c2cc3c(=O)n4ccccc4nc3n(Cc3ccco3)c2=N)cc1	M1 ag -2.4 (no result: JNK3 inh) | M1 ag confirm inactive | M4 agonist ctr inactive
CCc1cc2c(-c3ccccc3)cc(=O)oc2c(CN2CCOCC2)c1O	M1 ag 15 | M1 ag confirm inactive | M4 agonist ctr inactive
O=C(Nc1nccs1)C12CC3CC(C1)CC(C(=O)Nc1nccs1)(C3)C2	M1 ag 4 | M1 ag confirm inconclusive | M4 agonist ctr inactive
O=C(CSc1nnnn1C1CC2CCC1C2)Nc1ccnc2ccccc12 (stereo not given)	M1 ag 18.7, M1 antag -2.07 | M1 ag confirm inactive | M4 agonist ctr inactive
C=CCn1c(=O)/c(=C/c2ccc(Cl)cc2)s/c1=C(/C#N)c1nnc2n1CCCCC2	M1 ag 4.3 | M1 ag confirm inconclusive | M4 agonist ctr inconclusive
Cc1ccc(N2C(=O)c3cccc4c(N5CCN(C)CC5)ccc(c34)C2=O)c2cccnc12	M1 ag 405, M1 antag -3.08 | M1 ag confirm 956 | M4 agonist ctr 1220
COc1ccccc1N1CCN(CCCNC(=O)Nc2ccccc2C)CC1	none (no result: JNK3 inh)
Nc1nc(-c2cccc(NS(=O)(=O)c3ccccc3)c2)cs1	none
Cc1cc(C)c2cc(C#N)c(SCC(=O)NCC3CCCO3)nc2c1 (stereo not given)	M1 ag 2.6 | M1 ag confirm inconclusive | M4 agonist ctr inconclusive
O=C(NC1CC1)c1ccc(CS(=O)(=O)c2c(Cl)cccc2Cl)o1	none
C=CCn1c(=O)/c(=C/c2cc(OC)c(OC)c(OC)c2)s/c1=C(/C#N)c1nc2ccccc2n1C	M1 ag 77 (no result: JNK3 inh) | M1 ag confirm inconclusive | M4 agonist ctr inactive
CCOCc1nc(N)[nH]c(=O)c1Cc1ccc(OC(C)C)cc1	none (no result: FXIa mix inh, FXIIa inh mix)
CC1CCc2cccc3c2N1c1cc(C#N)c(C#N)cc1O3 (stereo not given)	M1 ag 11 | M1 ag confirm inconclusive | M4 agonist ctr inactive
COc1ccc(-c2nc(-c3ccccc3OC)no2)cc1OC	none
CCOC(=O)C1=C(N)c2ccccc2CC1C(C)C (stereo not given)	none
CCOC(=O)c1cc2c(=O)n3ccccc3nc2n(CC2CCCO2)c1=NC(C)=O (stereo not given)	none (no result: Her2 expr inh, JNK3 inh)
COCCN1C(=O)C(O)=C(C(C)=O)C1c1ccc(OC)c(OC)c1 (stereo not given)	none
CCN1CCN(c2nc3c(C)cccn3c(=O)c2/C=C(\C#N)S(=O)(=O)c2ccccc2)CC1	M1 ag 8.9 | M1 ag confirm inactive | M4 agonist ctr inactive
COc1ccc(S(=O)(=O)NCCOc2ccccc2)cc1OC	M1 ag 2.33 | M1 ag confirm inactive | M4 agonist ctr inactive
COc1cccc(C2CC(c3ccccc3Cl)n3ncnc3N2)c1 (stereo not given)	none
O=C(Nc1ccc2c(c1)OCO2)C1Cc2ccccc2CN1S(=O)(=O)c1cccs1 (stereo not given)	M1 ag 5.5 | M1 ag confirm inactive | M4 agonist ctr inactive
CCOC(=O)C1CCCN(C(=O)c2ccc(CS(=O)(=O)c3ccc(C)cc3)o2)C1 (stereo not given)	M1 ag 34.4 | M1 ag confirm 261 | M4 agonist ctr inactive
CC(C)N(Cc1nc(-c2ccc(Cl)cc2)no1)C(=O)CCC1CCCC1	M1 ag 3.39 | M1 ag confirm inconclusive | M4 agonist ctr inactive
CN(C)S(=O)(=O)c1cccc(C(=O)OCC(=O)Nc2sccc2C(N)=O)c1	M1 ag 8.8, M1 antag -3.3 | M1 ag confirm inconclusive | M4 agonist ctr -69
CCOC(=O)C1CCN(c2c(NC3CCCc4ccccc43)c(=O)c2=O)CC1 (stereo not given)	none
O=c1cc(CSc2nnc(-c3cccs3)n2Cc2ccccc2)nc2sc3ccccc3n12	M1 ag 4.2 | M1 ag confirm inactive | M4 agonist ctr inactive
CCCn1nnnc1SCC(=O)NCc1ccc2c(c1)OCO2	M1 ag 3 | M1 ag confirm inactive | M4 agonist ctr inactive
COc1cccc(NC(=O)C2CCCN(S(=O)(=O)c3ccc(-n4cnnn4)cc3)C2)c1 (stereo not given)	none
C=CCn1c(=O)/c(=C/c2ccc(O)cc2)s/c1=C(/C#N)c1nnc2n1CCCCC2	M1 ag 43 | M1 ag confirm 90 | M4 agonist ctr inconclusive
Cc1ccc(C)c(NC(=O)CNS(=O)(=O)c2ccccc2)c1	none
CN1CCc2c(sc3c2C(=O)NC(c2ccc(-c4cccc(Cl)c4)o2)N3)C1 (stereo not given)	M1 ag 14 | M1 ag confirm inactive | M4 agonist ctr inactive
Cn1c(CC2C(=O)Nc3ccc(Br)cc32)nc2ccccc2c1=O (stereo not given)	M1 ag 2 | M1 ag confirm inconclusive | M4 agonist ctr inactive
CCOC(=O)c1c(C)[nH]c(C(=O)CN2C(=O)NC(C)(c3ccc(C)cc3)C2=O)c1C (stereo not given)	none
CCn1c(=O)cc(OCC(=O)O)c2ccccc21	none
Cc1cc(C)n(-c2nnc(C)c(=O)[nH]2)n1	none
CN1CCc2c(sc3c2C(=O)NC(c2cccs2)N3)C1 (stereo not given)	none
N#Cc1c(NC(=O)c2nc3ncccn3n2)sc2c1CCCCC2	M1 ag -1.8 | M1 ag confirm inconclusive | M4 agonist ctr inactive
COc1ccc(C2(O)CCN(C(=O)NC3CCCCC3)CC2)cc1	none
